This is an account of results in PubChem BioAssay (EPA / NIEHS).

Molecules are shown by their SMILES. More than one record can exist for a structure, and the calls need not agree. Activity calls are given as the source filed them. How the source made its calls: active means hit-call score of the fitted dose curve at least 0.9, where 1 is the maximum; inactive means score below 0.9.

Read-out in experiment [1]: Transforming growth factor beta 1 (TGFb1), TGFB1 (gene 7040)
The experiment in a line: BSK_KF3CT_TGFb1: BioMAP Diversity Plus: KF3CT Assay for Transforming growth factor beta 1 (TGFb1) Biomarker Activity (AID 2283072). The conditions noted are these: primary human keratinocytes with fibroblasts; actives raise or lower the signal. An outline of the steps: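 ELISA quantifies TGF-b1 at 24 h post-dose in a primary human skin co-culture of keratinocytes and fibroblasts, with gain or loss judged against DMSO. Parallel SRB total-protein staining flags overt cytotoxicity.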

Read-out in experiment [2]: C-C motif chemokine 2 (Homo sapiens) (UniProt P13500)
The experiment in a line: BSK_KF3CT_MCP1: BioMAP Diversity Plus: KF3CT Assay for Monocyte Chemoattractant Protein 1 (MCP1/CCL2) Biomarker Activity (AID 2283073). To be noted: primary human keratinocytes with fibroblasts; actives raise or lower the signal. The essentials:
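Human keratinocyte–foreskin fibroblast co-culture; MCP-1 measured by ELISA 24 h after dosing. Bidirectional fit vs DMSO; cytotoxicity tracked by SRB total protein in parallel cultures.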

Read-out in experiment [3]: Matrix Metallopeptidase 9 (MMP9), MMP9 (gene 4318)
The experiment in a line: BSK_KF3CT_MMP9: BioMAP Diversity Plus: KF3CT Assay for Matrix Metallopeptidase 9 (MMP9) Biomarker Activity (AID 2283074). The conditions noted are these: primary human keratinocytes with fibroblasts; actives raise or lower the signal. An outline of the steps: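 Values come from bidirectional fitting relative to DMSO of MMP-9 levels, which were measured by ELISA. Measurements were taken 24 h after chemical dosing of a keratinocyte and foreskin fibroblast co-culture.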

Read-out in experiment [4]: urokinase plasminogen activator (uPA), PLAU (gene 5328)
The experiment is described as follows: BSK_KF3CT_uPA: BioMAP Diversity Plus: KF3CT Assay for urokinase plasminogen activator (uPA) Biomarker Activity (AID 2283075). The conditions noted are these: primary human keratinocytes with fibroblasts; actives raise or lower the signal. The essentials: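 Values derive from bidirectional fitting against DMSO controls. Keratinocyte/foreskin fibroblast co-cultures received chemical; 24 h later uPA was detected by ELISA, with SRB total-protein staining in parallel wells for overt cytotoxicity.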

Read-out in experiment [5]: CD40, CD40 (gene 958)
The experiment in a line: BSK_LPS_CD40: BioMAP Diversity Plus: LPS Assay for CD40 Biomarker Activity (AID 2283076). The conditions noted are these: primary human HUVEC with PBMC; actives raise or lower the signal. An outline of the steps: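 HUVEC plus PBMC co-culture stimulated with LPS; CD40 quantified by ELISA 24 h after compound dosing. Fitting was bidirectional relative to DMSO. SRB staining of parallel cultures flagged overt cytotoxicity.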

Read-out in experiment [6]: E-selectin (Homo sapiens) (UniProt P16581)
The experiment in a line: BSK_LPS_Eselectin: BioMAP Diversity Plus: LPS Assay for Eselectin Biomarker Activity (AID 2283077). To be noted: primary human HUVEC with PBMC; actives raise or lower the signal. The essentials: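 Human umbilical vein endothelial cells co-cultured with PBMC under LPS stimulation; cell-surface E-selectin measured by ELISA 24 h after dosing. Change in either direction versus DMSO, with SRB total-protein staining in parallel cultures for cytotoxicity.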

Read-out in experiment [7]: Interleukin-8 (IL8), CXCL8 (gene 3576)
The experiment is described as follows: BSK_LPS_IL8: BioMAP Diversity Plus: LPS Assay for Interleukin-8 (IL8) Biomarker Activity (AID 2283078). The conditions noted are these: primary human HUVEC with PBMC; actives raise or lower the signal. The essentials: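 Human umbilical vein endothelial cells co-cultured with PBMC, LPS-stimulated, exposed to compound for 24 h. IL-8 quantified by ELISA; fitted in both directions against DMSO, with SRB total-protein staining of parallel cultures for cytotoxicity.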

Experiment [8] can be described thus: BSK_LPS_SRB: Viability Assessment in the BioMAP Diversity Plus: LPS Assay (AID 2283079).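 Further: total protein by sulforhodamine B absorbance as a cytotoxicity measure; measured one day after compound addition; fitted in both directions against DMSO so loss or gain of signal counts.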 The conditions noted are these: primary human HUVEC with PBMC. The essentials: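 Co-culture of human umbilical vein endothelial cells and PBMC, read 24 h after dosing. Total protein by 0.1% SRB staining after 10% TCA fixation, absorbance at 560 nm; bidirectional fit against DMSO.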

Read-out in experiment [9]: Interleukin-1 alpha (IL1a), IL1A (gene 3552)
The experiment is described as follows: BSK_LPS_IL1a: BioMAP Diversity Plus: LPS Assay for Interleukin-1 alpha (IL1a) Biomarker Activity (AID 2283080). To be noted: primary human HUVEC with PBMC; actives raise or lower the signal. An outline of the steps: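 Human umbilical vein endothelial cells co-cultured with PBMC and stimulated with LPS; IL-1a measured by ELISA 24 h after dosing. Bidirectional fitting against DMSO; cytotoxicity checked by SRB staining in parallel cultures.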

Read-out in experiment [10]: Monocyte Chemoattractant Protein-1 (MCP1), CCL2 (gene 6347)
The experiment in a line: BSK_LPS_MCP1: BioMAP Diversity Plus: LPS Assay for Monocyte Chemoattractant Protein-1 (MCP1) Biomarker Activity (AID 2283081). To be noted: primary human HUVEC with PBMC; actives raise or lower the signal. An outline of the steps: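 Human umbilical vein endothelial cells co-cultured with PBMC, LPS-stimulated; secreted MCP-1 measured by ELISA 24 h after compound addition. Bidirectional curve fitting against DMSO baseline; SRB total-protein staining in parallel cultures for cytotoxicity.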

Experiment [11] in a line: BSK_LPS_PGE2: BioMAP Diversity Plus: LPS Assay for Prostaglandin E2 (PGE2) Biomarker Activity (AID 2283082). The conditions noted are these: primary human HUVEC with PBMC; actives raise or lower the signal. An outline of the steps: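 PGE2 release measured by ELISA in an LPS-activated co-culture of human umbilical vein endothelial cells and peripheral blood mononuclear cells, read at 24 h post-dosing. DMSO served as baseline for bidirectional curve fitting.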

Read-out in experiment [12]: Macrophage colony-stimulating factor (MCSF), CSF1 (gene 1435)
The experiment is described as follows: BSK_LPS_MCSF: BioMAP Diversity Plus: LPS Assay for Macrophage colony-stimulating factor (MCSF) Biomarker Activity (AID 2283083). The conditions noted are these: primary human HUVEC with PBMC; actives raise or lower the signal. The essentials: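 HUVEC–PBMC co-culture, M-CSF measured by ELISA 24 h after chemical dosing. Fitted in both directions relative to DMSO as negative control; overt cytotoxicity assessed by SRB total-protein staining in parallel cultures.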

Read-out in experiment [13]: Tissue Factor, F3 (gene 2152)
The experiment is described as follows: BSK_LPS_TissueFactor: BioMAP Diversity Plus: LPS Assay for Tissue Factor Biomarker Activity (AID 2283084). To be noted: primary human HUVEC with PBMC; actives raise or lower the signal. An outline of the steps: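 Human umbilical vein endothelial cells co-cultured with PBMC were dosed with compound. Cell-surface CD142 was measured by ELISA 24 h later. Activity was fitted bidirectionally against DMSO, with SRB total-protein staining in parallel cultures for cytotoxicity.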

Read-out in experiment [14]: Tumor necrosis factor (Homo sapiens) (UniProt P01375)
The experiment in a line: BSK_LPS_TNFa: BioMAP Diversity Plus: LPS Assay for Tumour Necrosis Factor alpha (TNFa) Biomarker Activity (AID 2283085).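 On AC50: TNFa protein level quantified by ELISA in the co-culture.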 The conditions noted are these: primary human HUVEC with PBMC; actives raise or lower the signal. An outline of the steps:
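TNFa was quantified by ELISA in LPS-activated co-cultures of human endothelial cells and PBMC, 24 h post-dosing. Both increases and decreases versus DMSO were fitted.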

Read-out in experiment [15]: Vascular cell adhesion molecule 1 (VCAM1), VCAM1 (gene 7412)
The experiment is described as follows: BSK_LPS_VCAM1: BioMAP Diversity Plus: LPS Assay for Vascular cell adhesion molecule 1 (VCAM1) Biomarker Activity (AID 2283086). The conditions noted are these: primary human HUVEC with PBMC; actives raise or lower the signal. An outline of the steps:
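VCAM-1 quantified by ELISA in an LPS-activated co-culture of human endothelial cells and peripheral blood mononuclear cells, read 24 h post-treatment. Fitted in both directions versus DMSO; parallel SRB staining flags overt cytotoxicity.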

Read-out in the next experiment: CD38, CD38 (gene 952)
The experiment in a line: BSK_SAg_CD38: BioMAP Diversity Plus: SAg Assay for CD38 Biomarker Activity (AID 2283087). The conditions noted are these: primary human HUVEC with PBMC; actives raise or lower the signal. The essentials: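 CD38 quantified by ELISA (fluorescence) in a superantigen-activated endothelial cell–PBMC co-culture at 24 h post-dose. Activity fitted in both directions relative to DMSO; parallel SRB and Alamar Blue cytotoxicity read-outs.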

Read-out in experiment [16]: CD40, CD40 (gene 958)
The experiment in a line: BSK_SAg_CD40: BioMAP Diversity Plus: SAg Assay for CD40 Biomarker Activity (AID 2283088). The conditions noted are these: primary human HUVEC with PBMC; actives raise or lower the signal. An outline of the steps: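 HUVEC plus PBMC co-culture, superantigen-activated, with CD40 read by ELISA 24 h after dosing. Curves fitted in both directions against DMSO. Overt cytotoxicity checked by parallel SRB total-protein staining.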

Read-out in the next experiment: CD69, CD69 (gene 969)
The experiment is described as follows: BSK_SAg_CD69: BioMAP Diversity Plus: SAg Assay for CD69 Biomarker Activity (AID 2283089). To be noted: primary human HUVEC with PBMC; actives raise or lower the signal. The essentials: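 Endothelial/PBMC co-culture; chemical added; 24 h incubation; CD69 ELISA with fluorescence detection; bidirectional fit vs DMSO.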

Read-out in experiment [17]: Monocyte Chemoattractant Protein-1 (MCP1), CCL2 (gene 6347)
The experiment is described as follows: BSK_SAg_MCP1: BioMAP Diversity Plus: SAg Assay for Monocyte Chemoattractant Protein-1 (MCP1) Biomarker Activity (AID 2283090). To be noted: primary human HUVEC with PBMC; actives raise or lower the signal. An outline of the steps:
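Values derive from bidirectional fitting of ELISA-measured MCP1 against DMSO controls. Readings were taken 24 h after dosing human vascular endothelial cells co-cultured with peripheral blood mononuclear cells under superantigen stimulation.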

Chain of E-selectin (Homo sapiens) (P16581 whole entry, looked up): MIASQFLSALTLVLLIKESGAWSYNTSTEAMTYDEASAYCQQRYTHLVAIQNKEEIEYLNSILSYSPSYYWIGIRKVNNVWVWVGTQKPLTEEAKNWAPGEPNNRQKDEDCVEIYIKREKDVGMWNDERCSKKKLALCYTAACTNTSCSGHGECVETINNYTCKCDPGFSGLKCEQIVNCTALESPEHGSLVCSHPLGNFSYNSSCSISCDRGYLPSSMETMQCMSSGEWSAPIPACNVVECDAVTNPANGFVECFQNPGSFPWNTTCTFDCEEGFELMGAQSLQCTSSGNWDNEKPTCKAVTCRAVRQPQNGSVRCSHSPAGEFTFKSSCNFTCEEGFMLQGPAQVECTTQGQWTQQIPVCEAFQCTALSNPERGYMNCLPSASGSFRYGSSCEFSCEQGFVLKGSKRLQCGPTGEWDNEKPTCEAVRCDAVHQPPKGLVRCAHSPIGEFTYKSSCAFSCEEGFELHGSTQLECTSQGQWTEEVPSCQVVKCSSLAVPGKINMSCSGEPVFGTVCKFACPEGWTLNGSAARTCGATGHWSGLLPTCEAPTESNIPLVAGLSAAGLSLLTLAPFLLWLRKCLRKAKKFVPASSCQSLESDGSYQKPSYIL
Chain of Tumor necrosis factor (Homo sapiens) (P01375 whole entry, looked up): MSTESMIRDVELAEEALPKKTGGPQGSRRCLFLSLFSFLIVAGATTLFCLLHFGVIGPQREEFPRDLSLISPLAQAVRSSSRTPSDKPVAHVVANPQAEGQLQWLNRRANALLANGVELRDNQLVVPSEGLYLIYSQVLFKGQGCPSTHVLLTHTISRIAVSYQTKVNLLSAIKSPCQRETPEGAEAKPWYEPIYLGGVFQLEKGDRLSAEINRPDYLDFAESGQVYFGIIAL

Take `CC(C)(C)C(O)C(Oc1ccc(Cl)cc1)n1cncn1` (stereo not given): the outcome in experiment [1] is “inactive”; in [2] it was “inactive”; in experiment [3] it was “inactive”; in experiment [4], “inactive”; with CD40, CD40 (gene 958) [5] it was “inactive”; in experiment [6] it was “inactive”. The outcome in [7], in experiment [8], in [9], in [10], in experiment [11] and in [12] was inactive. In addition, the outcome in experiment [13] was “inactive”; in [14], “inactive”; in experiment [15], “inactive”; with CD38, CD38 (gene 952) it was “inactive”; with CD40, CD40 (gene 958) [16] it was “inactive”; with CD69, CD69 (gene 969), “inactive”. For the same molecule, the outcome in experiment [17] was inactive. In addition, the AC50 in [11] was 3.1 µM (active); in [12] it was 20 µM (active); with CD38, CD38 (gene 952) it was 4.99 µM (active); with CD40, CD40 (gene 958) [16] it was 8.99 µM (active).
Consider `ClC1C(Cl)C(Cl)C(Cl)C(Cl)C1Cl` (stereo not given), for which the AC50 was 20 µM (active) in experiment [1], 13.3 µM (active) in [14] and 31.3 µM (active) in experiment [15]. Further, the outcome in experiment [1] was “inactive”; in [2] it was “inactive”; in [3] it was “inactive”; in experiment [4], “inactive”; with CD40, CD40 (gene 958) [5], “inactive”; in experiment [6], “inactive”. Further, the outcome in [7], in experiment [8], in experiment [9], in [10], in experiment [11] and in [12] was inactive. The outcome in experiment [13] was “inactive”; in experiment [14], “inactive”; in [15], “inactive”; with CD38, CD38 (gene 952), “inactive”; with CD40, CD40 (gene 958) [16] it was “inactive”; in the experiment with CD69, CD69 (gene 969), “inactive”. The outcome in [17] was inactive.
